HBB splice mod: modulators of hemoglobin beta chain splicing | HBB splicing reporter cell assay, activation; EGFP reporter with mutant IVS2-654 intron; response scale: normalised to 500 nM splice-correcting PNA | Potency, µM (top dose mostly 46.1 µM), without a hit: top-dose activation, most hits filed as activators | hit rate 0.06% among 65,000; further: potency means the concentration at half of the fitted maximal effect; 0% is about no effect
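Compounds were applied for 2 days to HeLa EGFP-654 cells, 500/well in Optimem with 2% FCS. The reporter's EGFP is disrupted by mis-splicing of beta-globin intron IVS2-654. Readout: summed well GFP fluorescence from 488 nm laser scanning; reference was 500 nM antisense […] 654 PNA.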
GFP derepression: epigenetic modulators derepressing GFP locus in mouse cells. mouse C127i GFP locus derepression, cytometry, 30 h. Potency, µM (highest dose often 46.1 µM), inactives show at the highest dose GFP derepression (activation). hit rate 0.09% among 68,000. AID 597; further: % of control where 0% means no effect
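Derepression screen: silenced CMV-GFP reporter in murine C127i cells, 30 h compound incubation at 37 C, washed cells imaged by laser-scanning cytometer to enumerate GFP-expressing objects of 20 to 120 um.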
CRE Fsk mod: CRE-bla signaling modulation under forskolin stimulation. CHO CRE-bla reporter (cAMP response element driving beta-lactamase), forskolin EC10, beta-lactamase ratio. Potency, µM (series often up to 38.2 µM), inactives show top-dose activity change, negative = inhibition, hits mostly activators. hit rate 2.5% among 71,000; active means well fitted activation curve with a large enough effect in the signal ratio, with a control signal flat, not every such curve was filed as active; inconclusive means small, poorly fitted or top-dose-only effect, or effect the other way, or a change in a side signal; the % refers to the signal ratio; further: potency means the concentration at half of the fitted maximal effect; % of control where 0% means no effect
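Using CellSensor CRE-bla CHO cells in Opti-MEM with 0.5% dialyzed FBS, compounds were titrated with EC10 NKH 477 for 3 h at 37 °C. CCF4 ratio (460/530 nm) gave %Activity; AC50 derived.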
Imprint erasure: genomic imprint erasure induction; Potency, µM (highest dose often 60.7 µM), for inactives: top-dose activity change, positive = activation, most hits filed as activators; mouse ES Peg3-LacZ reporter, beta-gal luminescence, 40 h; AID 1948; hit rate 0.02% among 110,000; further: potency means the concentration at half of the fitted maximal effect
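Each well holds 300 Peg3LacZ-Neo (maternal) female ES cells incubated 40 h at 37C, 5% CO2. LacZ is measured by BetaGlo luminescence, with AC50 and maximum efficacy derived from dose-response curves.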
IkB sig inh: inhibitors of IkB signaling in ABC-DLBCL cells. ABC-DLBCL IkBa-CBG/CBR dual luciferase ratio, 4 h; response scale: scaled: untreated 0%, proteasome inhibitor 100%. Potency, µM (series often up to 57.1 µM), for the others: top-dose IkBa stabilization activation. hit rate 0.04% among 110,000; active means well fitted curve in the direction sought with a large enough effect in the signal ratio, not every such curve was filed as active; inconclusive means small, poorly fitted or top-dose-only effect, or a change in a side signal; the % refers to the signal ratio;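 further: potency means the concentration at half of the fitted maximal effect; the direction sought is a rising ratio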
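Luminescence ratio of IκBα-fused green versus native red beetle luciferase in OCI-Ly3 cells, 4 h post-doxycycline with compound; red signal alone, scaled from basal (0%) to zero light (-100%), flagged nonspecific or cytotoxic effects.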
An asterisk follows results filed as active; u = inconclusive; x = no result shown; [ ] = dose if it differs, or a comment. The sample as a whole holds a higher share of hits than the screen did. Unless noted, the call rests on the fitted dose curve; in most records, active means well fitted curve in the direction sought with a large enough effect; inconclusive means small, poorly fitted or top-dose-only effect, or another doubt; inactive means no such curve, though single readings can be large; an effect the other way counts as inactive or inconclusive.

SMILES	HBB splice mod	GFP derepression	CRE Fsk mod	Imprint erasure	IkB sig inh
CC(=O)c1ccc(NC(=O)CCc2c(C)nn(-c3ccc4nncn4n3)c2C)cc1	x	x	x	14%[10.9 µM]	4%
O=C(Nc1cccc(-c2cn3ccsc3n2)c1)c1ccccc1	3%[57.5 µM]	-2%	16%	2%	u
COc1cc2nc(SCc3ccc(Cl)cc3)n3nc(CCn4nc(C)cc4C)nc3c2cc1OC	x	x	x	-6%[10.9 µM]	1%
Cc1ccc(C)c(Cn2cnc3c(cnn3C(C)(C)C)c2=O)c1	1%	0%	u	-19%	4%
COc1ccccc1CNC(=O)c1ccc(-c2nc(CS(=O)c3ccc(C)cc3)c(C)o2)cc1 (centres undefined)	x	x	x	-10%[10.9 µM]	1%
COC(=O)c1sc2cccc(F)c2c1S(=O)(=O)N1CCN(c2ccc(F)cc2)CC1	x	x	x	5%[10.9 µM]	-2%
COc1ccc2[nH]cc(CCNc3ncnc4ccc(-c5cccc(C#N)c5)cc34)c2c1	0%	0%[9.22 µM]	2.5µM*	-32%	-6%[11.4 µM]
COc1ccc2c(c1)C(=O)N(c1ccccc1OC)C(=O)C2(C)C	-3%	-2%	3.2µM*	-11%	-1%
CN=c1oc2ccc(Cl)cc2cc1C(N)=O	4%[0.369 µM]	-2%	-4%	0%	10%
Cc1cccn2cc(CCNS(=O)(=O)c3ccc4c(c3)OCCO4)nc12	1%	x	10µM*	-14%	1%
CCCCNC(=O)Nc1c(C(=O)OCC)[nH]c2ccccc12	3%	-3%	10%	-10%	1%
CCCN1CCN(c2ncc3c(n2)CCN(Cc2ccc(OC)c(OC)c2OC)C3)CC1	x	x	x	-21%[10.9 µM]	1%
CCCCn1c(=O)[nH]c(=O)c2c1nc(COc1ccc(C#N)cc1)n2CCC	-1%	1%	u	6%	-1%
COc1cccc(N2CCN(C(=O)CN3C(=O)COc4ccc(S(=O)(=O)N5CCC(C)CC5)cc43)CC2)c1	x	x	x	-3%[10.9 µM]	u
CCCc1nc2oc3c(NCCOCCO)ncnc3c2c2c1COC(C)(C)C2	2%[57.5 µM]	2%	2µM*	-15%	-3%
O=c1c2ccccc2nc(SCc2cn3ccsc3n2)n1-c1ccc(F)cc1	2%	1%	4µM*	-16%	1%
COc1cc2c(cc1OC)C(=O)Cc1ccc3c(c1CN(C)CC2)OCO3	x	2%[9.22 µM]	u	0%	0%[11.4 µM]
O=C(CC(=O)N1CCN(c2ccccn2)CC1)Nc1ccc2nc3n(c(=O)c2c1)CCCCC3	1%	0%	7.9µM*	-13%	0%
O=c1oc2c3c4c(cc2c2c1CCC2)OCCN4CCC3	1%	-2%	13µM*	-17%	-3%
COCCn1c(SC(C)C(=O)Nc2ccc3c(c2)OCCO3)nc2ccccc2c1=O (centres undefined)	0%	3%	13µM*	-16%	2%
COc1ccc(Br)cc1C1NC(=O)c2c(sc3c2CCN(C)C3)N1 (centres undefined)	4%[1.84 µM]	4%	13µM*	1%	4%
Oc1ccc(CNCc2ccccc2)c2cccnc12	2%[9.22 µM]	u	-1%[7.6 µM]	-27%[10.9 µM]	2%[11.4 µM]
COc1ccc(OC)c(-c2cc(C(=O)N3CCCc4ccccc43)no2)c1	1%	0%	3.2µM*	-26%	u
Cn1c(=O)c(-c2ccc(F)cc2)nc2cnc(OCc3ccccc3)nc21	-2%	8%[9.22 µM]	13µM*	u	0%[11.4 µM]
COc1cc(-c2nc(S(=O)(=O)c3ccc(C)cc3)c(N3CCOCC3)o2)cc(OC)c1OC	-1%	0%	1µM*	-10%	1%
SMILES	HBB splice mod	GFP derepression	CRE Fsk mod	Imprint erasure	IkB sig inh
N#CCCn1c(=O)c(CCc2ccccc2)nc2cnc(N3CCOCC3)nc21	-1%	2%[9.22 µM]	3.2µM*	x	-5%[11.4 µM]
COc1ccc(-c2noc(-c3ccc(Br)o3)n2)cc1OC	7%	1%	5%	-9%	-6%
CC(C)NC(=O)Cn1c(=O)nc(-c2ccccc2)c2ccccc21	x	x	x	-9%[10.9 µM]	u
COc1cc2c(cc1OC)-c1cc(NCc3ccccn3)nc(=O)n1CC2	0%[0.369 µM]	0%	13µM*	-2%	-2%
COc1ccccc1NC(=O)c1oc2ccccc2c1NC(=O)Cc1ccccc1	x	x	x	-6%[10.9 µM]	u
CCOC(=O)c1c(NC(=O)CN2CCCCC2)sc2c1CCCC2O (centres undefined)	0%	x	10µM*	-15%	u
